Measurements reported in PubChem BioAssay AID1159580 (chemical genetic matrix, 2015).
Among all 5,500 compounds or so, about 2,000 (36%) were called active. Inconclusive results (about 18%) are left out. Rule as the data show it: active = normalized growth mostly below about 0.91 (no sharp cut-off); inconclusive = no clear call, values can overlap the other calls; inactive = mostly above about 0.92. Some of the results follow.

Assay: chemical genetic growth profiling, strain panel (AID 1159580);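 also: tested at 20 µM; growth read once vehicle control cultures reached saturation at 30 °C; 1 = growth at the plate median or of vehicle wells; lower values mean less growth of the strain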
Conditions: S. cerevisiae deletion strains, growth OD
[1] = locus YDL101C, strain DUN1, stronger effect = lower value
[2] = locus YHR030C, strain SLT2, stronger effect = lower value
[3] = locus YJR075W, strain HOC1, stronger effect = lower value
[4] = locus YMR307W, strain GAS1, stronger effect = lower value
[5] = locus YNL322C, strain KRE1, stronger effect = lower value
[6] = locus YPL241C, strain CIN2, stronger effect = lower value

Measured: normalized growth

O=C1CC(c2ccccc2)=NO1
active: locus YAL013W, strain DEP1, stronger effect = lower value 0.683 | locus YBR229C, strain ROT2, stronger effect = lower value 0.336 | [1] 0.395 | locus YEL061C, strain CIN8, stronger effect = lower value 0.862 | locus YGR078C, strain PAC10, stronger effect = lower value 0.174 | [2] 0.615 | locus YHR087W, strain rtc3, stronger effect = lower value 0.419 | locus YJL187C, strain SWE1, stronger effect = lower value 0.298 | locus YJR043C, strain POL32, stronger effect = lower value 0.566 | [3] 0.3 | locus YLR058C, strain SHM2 (second series), stronger effect = lower value 0.431 | locus YLR085C, strain ARP6, stronger effect = lower value 0.432 | locus YML094W, strain GIM5, stronger effect = lower value 0.743 | locus YMR219W, strain ESC1, stronger effect = lower value 0.26 | [4] 0.511 | locus YNL153C, strain GIM3, stronger effect = lower value 0.0697 | locus YNL298W, strain CLA4 (second series), stronger effect = lower value 0.797 | [5] 0.737 | locus YNR030W, strain Alg12, stronger effect = lower value 0.803 | locus YPL055C, strain LGE1, stronger effect = lower value 0.666 | [6] 0.68 | locus YPR135W, strain CTF4, stronger effect = lower value 0.528
inactive: locus YKL190W, strain CNB1, stronger effect = lower value 0.987 | locus YLR039C, strain RIC1, stronger effect = lower value 1.11 | locus YLR262C, strain YPT6, stronger effect = lower value 1.08

CSc1c(C#N)c(-c2ccc(Cl)cc2)nn1C(=O)c1ccccc1Cl
inactive: locus YAR019C, strain CDC15, stronger effect = lower value 0.966 | locus YBL105C, strain PKC1, stronger effect = lower value 0.95 | locus YBR135W, strain CKS1, stronger effect = lower value 0.957 | locus YBR136W, strain MEC1, stronger effect = lower value 0.951 | locus YBR160W, strain CDC28, stronger effect = lower value 0.951 | locus YDL017W, strain CDC7, stronger effect = lower value 0.946 | locus YDL028C, strain MPS1, stronger effect = lower value 0.951 | [1] 0.94 | locus YDL108W, strain KIN28, stronger effect = lower value 0.954 | locus YDL132W, strain cdc53, stronger effect = lower value 0.948 | locus YDL214C, strain PRR2, stronger effect = lower value 0.964 | locus YDR052C, strain DBF4, stronger effect = lower value 0.957 | locus YDR054C, strain cdc34, stronger effect = lower value 0.941 | locus YDR226W, strain ADK1, stronger effect = lower value 0.933 | locus YDR477W, strain SNF1, stronger effect = lower value 0.938 | locus YER123W, strain YCK3, stronger effect = lower value 0.946 | locus YER133W, strain GLC7, stronger effect = lower value 0.962 | locus YFL009W, strain cdc4, stronger effect = lower value 0.951 | locus YFL029C, strain CAK1, stronger effect = lower value 0.958 | locus YFR003C, strain YPI1, stronger effect = lower value 0.954 | locus YFR019W, strain FAB1, stronger effect = lower value 1 | locus YFR028C, strain CDC14, stronger effect = lower value 0.948 | locus YGR040W, strain KSS1, stronger effect = lower value 0.931 | locus YGR052W, strain FMP48, stronger effect = lower value 0.97 | locus YGR092W, strain DBF2, stronger effect = lower value 0.895 | [2] 1.03 | locus YHR079C, strain IRE1, stronger effect = lower value 1.03 | locus YHR082C, strain KSP1, stronger effect = lower value 1.01 | locus YHR205W, strain SCH9, stronger effect = lower value 0.872 | locus YIL147C, strain SLN1, stronger effect = lower value 0.949 | locus YJL095W, strain BCK1, stronger effect = lower value 0.9 | locus YJL128C, strain PBS2, stronger effect = lower value 0.921 | locus YJL157C, strain FAR1, stronger effect = lower value 0.965 | locus YJR016C, strain ILV3, stronger effect = lower value 0.945 | locus YJR066W, strain TOR1 (second series), stronger effect = lower value 0.946 | locus YJR066W, strain TOR1, stronger effect = lower value 1 | locus YKL048C, strain ELM1, stronger effect = lower value 0.981 | locus YKL067W, strain YNK1, stronger effect = lower value 0.969 | locus YKL101W, strain HSL1, stronger effect = lower value 0.933 | locus YKL193C, strain SDS22, stronger effect = lower value 0.957 | locus YKL203C, strain TOR2, stronger effect = lower value 1.06 | locus YLR133W, strain CKI1, stronger effect = lower value 0.969 | locus YLR403W, strain SFP1, stronger effect = lower value 0.889 | locus YML070W, strain DAK1, stronger effect = lower value 0.948 | locus YMR001C, strain CDC5, stronger effect = lower value 0.957 | locus YMR205C, strain PFK2 (second series), stronger effect = lower value 0.969 | locus YMR277W, strain FCP1, stronger effect = lower value 0.966 | locus YNL006W, strain LST8, stronger effect = lower value 0.975 | locus YNL020C, strain ARK1, stronger effect = lower value 0.958 | locus YNL161W, strain CBK1, stronger effect = lower value 0.958 | locus YNL183C, strain NPR1, stronger effect = lower value 0.969 | locus YNL207W, strain RIO2, stronger effect = lower value 0.938 | locus YNL222W, strain SSU72, stronger effect = lower value 0.963 | locus YNL307C, strain MCK1 (second series), stronger effect = lower value 0.921 | locus YOL078W, strain AVO1, stronger effect = lower value 0.958 | locus YOL136C, strain PFK27, stronger effect = lower value 0.936 | locus YOR061W, strain CKA2, stronger effect = lower value 0.975 | locus YOR119C, strain RIO1, stronger effect = lower value 1.01 | locus YOR231W, strain MKK1, stronger effect = lower value 0.917 | locus YOR329C, strain SCD5, stronger effect = lower value 0.956 | locus YPL031C, strain PHO85, stronger effect = lower value 0.934 | locus YPL153C, strain RAD53, stronger effect = lower value 0.936 | locus YPL204W, strain HRR25, stronger effect = lower value 0.942 | locus YPL209C, strain IPL1, stronger effect = lower value 0.958 | locus YPL256C, strain CLN2, stronger effect = lower value 1.07 | locus YPR025C, strain CCL1, stronger effect = lower value 0.958 | locus YPR106W, strain ISR1, stronger effect = lower value 0.939 | locus YPR111W, strain DBF20, stronger effect = lower value 0.947 | strain NNK1, stronger effect = lower value 0.959 | strain TSCII, stronger effect = lower value 0.958
active: locus YLR113W, strain HOG1, stronger effect = lower value 0.76

CCCN1CCOC2c3cc(O)ccc3OCC21 (configuration not stated)
inactive: locus YAL040C, strain CLN3, stronger effect = lower value 0.983 | locus YCL061C, strain MRC1 (second series), stronger effect = lower value 0.993 | locus YDR150W, strain NUM1, stronger effect = lower value 0.988 | locus YDR363W, strain ESC2, stronger effect = lower value 0.96 | locus YER002W, strain NOP16, stronger effect = lower value 1 | locus YGR229C, strain SMI1, stronger effect = lower value 1.03 | [3] 1.01 | locus YMR263W, strain SAP30, stronger effect = lower value 1 | [4] 1.02 | locus YNL128W, strain TEP1, stronger effect = lower value 0.993 | locus YNL175C, strain NOP13, stronger effect = lower value 0.984 | locus YNL197C, strain WHI3, stronger effect = lower value 0.975 | locus YNL224C, strain SQS1, stronger effect = lower value 1 | [5] 0.994 | locus YOR083W, strain WHI5 (second series), stronger effect = lower value 0.983 | [6] 0.998
